Results on 10 molecules are retold here after PubChem BioAssay.

Some of the results follow. Records with an inconclusive call do not appear. Values without a mark were called inactive. The source made the active and inactive calls.

Experiment [1] deals with Solute carrier family 12 member 5 (Homo sapiens) (UniProt Q9H2X9). Nature of the experiment: retest of KCC2 transport modulators without sodium – cell-based, HEK293 KCC2, thallium flux, secondary assay, confirmation (AID 1713;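 active = thallium flux slope above the same plate's solvent-only control mean plus 3 SD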). Particulars: FluoZin2 fluorescence, at 10 µM, stronger effect = higher value.
A further experiment is described as follows: PubChem AID 1714.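 Note: raw slope of fluorescence over initial fluorescence between 10 and 20 s after thallium.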 As to conditions: HEK293-KCC2 + bumetanide/ouabain, thallium flux FluoZin2; at 10 µM; stronger effect = higher value.
The target in experiment [2] is Solute carrier family 12 member 5 (Homo sapiens) (UniProt Q9H2X9). Nature of the experiment: retest of KCC2 transport modulation, ouabain-free – cell-based, HEK293 KCC2, thallium flux, FluoZin2, secondary assay 2, confirmation (AID 1715;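 active = thallium flux slope more than 3 SD above or below the plate's solvent-only control mean, mostly below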;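 note: raw slope with 0.1% DMSO as baseline and bumetanide as block control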). As to conditions: HEK293-KCC2, thallium flux FluoZin2 fluorescence; at 10 µM; actives lie on both sides; F/F0 rise rate, 10–20 s post-thallium.

A short description of experiment [3]: compound effects on native HEK Tl+ uptake – HEK cells, counterscreen 1, counter-screen for KCC2 modulator project, confirmation (AID 1716). Particulars: HEK293 parental cells, thallium flux FluoZin2, ouabain; at 10 µM; baseline-ratio fluorescence slope, 10–20 s after thallium. On the technique in general: The purpose of a counterscreen is to sort out artefacts and off-target activity.

Experiment [4] addresses Solute carrier family 12 member 5 (Homo sapiens) (UniProt Q9H2X9). Nature of the experiment: modulation of KCC2 thallium flux in HEK cells – cell-based, ouabain, retest, confirmation (AID 1717;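 active = thallium flux slope beyond 3 SD from same-plate DMSO control mean in most replicates, usually higher, sometimes lower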;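 note: slope of initial-normalized fluorescence between seconds 10 and 20 after thallium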). Particulars: HEK293-KCC2, thallium flux FluoZin2 fluorescence, at 10 µM, bidirectional: low = inhibitor, high = activator.
Experiment [5] is described as follows: native HEK Tl+ uptake effects, second counter-screen – HEK cells, counterscreen 2, counter-screen for KCC2 modulator project, confirmation (AID 1718;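 active = thallium flux slope above the same plate's solvent-control mean plus 3 SD in both duplicate wells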;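 note: run without ouabain in cells lacking the KCC2 cotransporter; slope of fluorescence scaled to its starting value between 10 and 20 s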). Particulars: HEK293 parental, thallium flux FluoZin-2 fluorescence slope; at 10 µM.

Sequence of Solute carrier family 12 member 5 (Homo sapiens) (Q9H2X9 whole entry, looked up): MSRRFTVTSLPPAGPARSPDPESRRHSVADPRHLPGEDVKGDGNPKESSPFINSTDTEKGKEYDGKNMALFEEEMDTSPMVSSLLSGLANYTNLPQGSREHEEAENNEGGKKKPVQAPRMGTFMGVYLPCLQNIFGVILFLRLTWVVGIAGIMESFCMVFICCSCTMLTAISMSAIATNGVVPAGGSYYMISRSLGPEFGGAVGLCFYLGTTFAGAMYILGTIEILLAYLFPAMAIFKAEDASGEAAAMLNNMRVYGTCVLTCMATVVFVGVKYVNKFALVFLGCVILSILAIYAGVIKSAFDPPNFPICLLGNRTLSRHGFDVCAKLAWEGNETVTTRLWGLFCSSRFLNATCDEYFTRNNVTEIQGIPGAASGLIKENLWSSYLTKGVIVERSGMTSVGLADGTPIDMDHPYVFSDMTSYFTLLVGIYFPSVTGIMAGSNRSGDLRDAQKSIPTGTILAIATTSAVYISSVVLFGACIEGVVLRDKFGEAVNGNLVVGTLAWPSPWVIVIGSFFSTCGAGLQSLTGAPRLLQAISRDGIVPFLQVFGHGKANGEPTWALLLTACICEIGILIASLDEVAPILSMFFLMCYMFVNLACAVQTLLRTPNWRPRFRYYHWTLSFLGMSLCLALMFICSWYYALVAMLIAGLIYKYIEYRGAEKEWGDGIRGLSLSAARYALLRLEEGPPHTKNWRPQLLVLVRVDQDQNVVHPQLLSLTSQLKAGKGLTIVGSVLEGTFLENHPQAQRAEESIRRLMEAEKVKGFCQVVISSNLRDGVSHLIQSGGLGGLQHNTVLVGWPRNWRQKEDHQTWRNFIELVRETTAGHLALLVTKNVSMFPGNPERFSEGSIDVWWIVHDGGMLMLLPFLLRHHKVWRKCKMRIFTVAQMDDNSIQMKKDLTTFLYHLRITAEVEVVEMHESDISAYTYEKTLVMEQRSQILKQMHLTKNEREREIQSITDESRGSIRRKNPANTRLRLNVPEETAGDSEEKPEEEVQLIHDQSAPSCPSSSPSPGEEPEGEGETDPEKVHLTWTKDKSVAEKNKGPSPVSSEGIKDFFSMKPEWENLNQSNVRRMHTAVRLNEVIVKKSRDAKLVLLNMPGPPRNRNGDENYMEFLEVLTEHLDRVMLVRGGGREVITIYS

Consider `CCCCn1c(=S)[nH]c2ccccc2c1=O`, for which, in experiment [1], the normalised thallium flux (F/F0 slope) was 0.05 (active). Also, the figures for the normalized thallium flux (in “PubChem AID 1714”; in experiment [2]) were 0.179 (active) and 0.0834 (active), respectively. Further, the thallium flux rate (normalised fluorescence) in experiment [3] was 0.114 (active). The raw Tl+ flux slope (below DMSO = inhibition, above = activation) in experiment [4] is 0.145 (active). Also, the thallium flux slope in experiment [5] was 0.0577 (active).

As to `COc1ccc(C2/C=C\CN(S(=O)(=O)c3cccs3)CC(=O)N2Cc2ccc(F)cc2)cc1` (stereo not given), the normalised thallium flux (F/F0 slope) in experiment [1] was 0.00741. Moreover, the normalized thallium flux in the experiment “PubChem AID 1714” was 0.00428; in experiment [2], 0.0313. For the same molecule, in experiment [3], the thallium flux rate (normalised fluorescence) was 0.00682. Also, in experiment [5], the thallium flux slope was 0.00998.

As to `O=C(NNc1ccccc1Cl)C(O)(c1cccc(C(F)(F)F)c1)c1cccc(C(F)(F)F)c1`, the normalised thallium flux (F/F0 slope) in experiment [1] was 0.0066. The values for the normalized thallium flux (in the experiment “PubChem AID 1714”; in experiment [2]) were 0.018 (active) and 0.035, respectively. In addition, the thallium flux rate (normalised fluorescence) in experiment [3] is 0.0219 (active). In experiment [4], the raw Tl+ flux slope (below DMSO = inhibition, above = activation) is 0.0285 (active). Further, the thallium flux slope in experiment [5] is 0.018 (active).

With `Cc1cccc(-n2c(SCC(N)=O)nc3c(c2=O)C2(CCCCC2)Cc2ccccc2-3)c1`, the normalised thallium flux (F/F0 slope) in experiment [1] was 0.00538. For the same molecule, the normalized thallium flux in the experiment “PubChem AID 1714” was 0.017 (active); in experiment [2], 0.032. The thallium flux rate (normalised fluorescence) in experiment [3] is 0.0115 (active). Besides, the thallium flux slope in experiment [5] was 0.0138 (active).

Regarding `CC(=O)NNC(=O)c1csc(Cc2c(Cl)sc3ccc(Cl)cc23)n1`, the normalised thallium flux (F/F0 slope) in experiment [1] was 0.00965. Further, the normalized thallium flux in “PubChem AID 1714” is 0.0419 (active); in experiment [2] it was 0.0308. Besides, in experiment [3], the thallium flux rate (normalised fluorescence) was 0.0146 (active). Also, the thallium flux slope in experiment [5] is 0.0112 (active).

Regarding `O=C(CSC1=NCCS1)Nc1nc(-c2ccccc2)cs1`, in experiment [1], the normalised thallium flux (F/F0 slope) is 0.0102. The figures for the normalized thallium flux (in the experiment “PubChem AID 1714”; in experiment [2]) were 0.00549 and 0.0253 (active), respectively. Also, the thallium flux rate (normalised fluorescence) in experiment [3] is 0.00757. Besides, the raw Tl+ flux slope (below DMSO = inhibition, above = activation) in experiment [4] was 0.0163 (active). In experiment [5], the thallium flux slope is 0.0115.

Take `COCCNc1nc(-n2nc(C)cc2C)nc2sc3c(c12)CCCC3`: the normalised thallium flux (F/F0 slope) in experiment [1] was 0.00873. Also, the normalized thallium flux in the experiment “PubChem AID 1714” was 0.00523; in experiment [2], 0.0328. Also, the thallium flux rate (normalised fluorescence) in experiment [3] was 0.00524 (active). In experiment [4], the raw Tl+ flux slope (below DMSO = inhibition, above = activation) was 0.0165 (active). The thallium flux slope in experiment [5] is 0.00908.

`Cc1cccc(NC(=S)NC(=O)c2ccc(Br)o2)c1`: in experiment [1], the normalised thallium flux (F/F0 slope) is 0.0193 (active). In addition, the normalized thallium flux in the experiment “PubChem AID 1714” is 0.142 (active); in experiment [2] it was 0.0972 (active). For the same molecule, in experiment [3], the thallium flux rate (normalised fluorescence) is 0.129 (active). The raw Tl+ flux slope (below DMSO = inhibition, above = activation) in experiment [4] is 0.124 (active). The thallium flux slope in experiment [5] is 0.0866 (active).

Consider `CC(=O)NC(=S)NNC(=O)c1ccc(Br)cc1`, for which the normalised thallium flux (F/F0 slope) in experiment [1] was 0.00779. For the same molecule, the figures for the normalized thallium flux (in the experiment “PubChem AID 1714”; in experiment [2]) were 0.0133 (active) and 0.0358, respectively. Also, the thallium flux rate (normalised fluorescence) in experiment [3] was 0.0158 (active). In addition, in experiment [5], the thallium flux slope was 0.0176 (active).

As for `Cc1ccc(NCc2n[nH]c(=S)n2-c2ccccc2)cc1Cl`, the normalised thallium flux (F/F0 slope) in experiment [1] is 0.00768. Also, the results for the normalized thallium flux (in “PubChem AID 1714”; in experiment [2]) were 0.0747 (active) and 0.0302, respectively. Moreover, in experiment [3], the thallium flux rate (normalised fluorescence) was 0.00846 (active). Moreover, the thallium flux slope in experiment [5] was 0.00946.
